# CFTR F508del cor – correctors of CFTR F508del function in bronchial epithelial cells; CFBE cells, YFP halide quenching; stimulated with forskolin plus potentiator P3; % fluorescence drop versus neutral controls; activity (quench increase), % at 7.58 µM; hit rate 0.36% among 350,000;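 active = mean added fluorescence quench of at least 8% versus neutral control, with both replicates also reaching 8%; inconclusive = only one of the mean or replicate conditions met; inactive = mean below 8% and not both replicates reaching 8%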;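 also: cells transiently co-express mutant CFTR-F508del with the halide-sensitive YFP; corrector assay measuring rescue of mutant channel to the surface after 24 h compound exposure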
# Vif imaging – HIV Vif inhibition; HEK293T cells, Vif self-association by quenched fluorescence, imaging, 24 h; inhibition, % at 7.49 µM; hit rate 0.35% among 340,000; AID 602346; in the data active = inhibition above about 50%, passing the limit was not always enough; inconclusive = no clear call, values can overlap the other calls; inactive = below about 31%
# FGF22 binding – shifts melting point of recombinant human FGF22. Q9HCT0. recombinant FGF22 thermal shift, SYPRO orange fluorescence; percent of sucrose octasulfate shift, DMSO zero. activity (Tm shift, normalised), % at 9.99 µM. hit rate 1.5% among 340,000. AID 651658;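 active = mean Tm shift, scaled 0 neutral to 100 positive control, at about 1.3% or above, every replicate too, limit read from the data; inconclusive = no clear call, values can overlap the other calls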
# Target sequence (Q9HCT0 whole entry, looked up): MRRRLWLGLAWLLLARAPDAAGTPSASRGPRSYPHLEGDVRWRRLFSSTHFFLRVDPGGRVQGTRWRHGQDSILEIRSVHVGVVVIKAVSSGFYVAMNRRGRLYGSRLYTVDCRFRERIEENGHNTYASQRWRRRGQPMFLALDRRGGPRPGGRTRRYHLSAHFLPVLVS
# * hit, by the source's call; ? = inconclusive; · = not tested or not shown. A selection: hits, their analogues and other compounds. The true share with any hit is near 1.7%.
SMILES,CFTR F508del cor,Vif imaging,FGF22 binding
O=c1[nH]c2ccccc2nc1/C=C/c1ccccc1,-1,-10,0
Cn1cnc(S(=O)(=O)N2C[C@H](O)COC[C@@H]3O[C@@H](CC(=O)NCc4cc(F)cc(F)c4)CC[C@H]32)c1,2,·,0
C=CCNc1nc(C(=O)OCC)nc2ccccc12,1,·,0
CCCCC1(C)OC(=O)C(=Cc2ccc(-c3ccc(Cl)c(C(=O)O)c3)o2)C(=O)O1 (stereo not drawn),0,-3,3.8*
O=C(NCCc1ccccc1)c1cc([N+](=O)[O-])ccc1N1CCOCC1,1,-1,0
CCC(C)n1c(=S)[nH]c2ccccc2c1=O (stereo not drawn),·,-8,43*
O=C(CCCCCCC(=O)Nc1ccccc1)NO,·,152*,0
N#Cc1nc(-c2ccccc2)oc1NCCCn1ccnc1,1,-4,43*
Cc1nc2ccc(NC(=O)CCS(=O)(=O)c3ccccc3)cc2s1,-1,0,0
COc1cccc(N/C(N)=N/c2nc(C)cc(=O)[nH]2)c1,·,5,·
COC(=O)C1C2CCCCC1C(=O)O2 (stereo not drawn),-3,-1,0
CCCC(=O)NC(c1ccc(OC)c(OC)c1)c1cc(Cl)c2cccnc2c1O (stereo not drawn),-6,0,43*
COc1cc(C(=O)NCCC(C)C)ccc1OCc1ccc(Cl)cc1Cl,·,3,·
O=C(C[C@H]1CC[C@@H]2[C@H](COC[C@H](O)CN2S(=O)(=O)c2cccc(F)c2)O1)NC1CCC1,-4,·,0
CC(C)C#Cc1cnc2c(c1)C(=O)N([C@H](C)CO)C[C@H](C)[C@@H](CN(C)Cc1cncnc1)O2,3,·,0
CNC[C@@H]1Oc2cc(C#Cc3cccnc3)ccc2S(=O)(=O)N([C@@H](C)CO)C[C@@H]1C,-2,·,0
Cc1ccc[n+](-c2nc3ccccc3nc2[N-]S(=O)(=O)c2ccccc2)c1,-4,6,0
CC(C)[C@H](NC(=O)c1ccccc1Cl)C(=O)OCC(=O)Nc1ccc(S(=O)(=O)N2CCOCC2)cc1,3,5,42
COc1ccc(NC(=O)Nc2ccc3c(c2)C(=O)N([C@@H](C)CO)C[C@H](C)[C@H](CN(C)C(=O)NC(C)C)OCCCC[C@@H](C)O3)cc1,-1,·,0
CN(C)CC(=O)N[C@@H]1CC[C@@H](CC(=O)NCCN2CCCCC2)O[C@H]1CO,0,·,0
Cc1noc(C)c1NC(=O)N(C)C[C@@H]1OCCCC[C@@H](C)Oc2ccc(NC(=O)c3ccccc3)cc2C(=O)N([C@H](C)CO)C[C@@H]1C,1,·,·
COc1ccc(S(=O)(=O)N(C)C[C@H]2Oc3ccc(NC(=O)NC(C)C)cc3C(=O)N([C@@H](C)CO)C[C@H]2C)cc1,-1,·,·
O=C(COC(=O)c1c2c(nc3ccccc13)/C(=C\c1cccs1)CCC2)Nc1ccccc1,-1,1,0
C[C@@H]1CCCCO[C@@H](CN(C)C(=O)Nc2ccc3c(c2)OCO3)[C@@H](C)CN([C@H](C)CO)C(=O)c2cc(NS(=O)(=O)c3cccs3)ccc2O1,2,·,0
COc1ccc(S(=O)(=O)N(C)C[C@H]2OCCCC[C@@H](C)Oc3ccc(NC(=O)Nc4ccc5c(c4)OCO5)cc3C(=O)N([C@@H](C)CO)C[C@H]2C)cc1,-1,·,0
SMILES,CFTR F508del cor,Vif imaging,FGF22 binding
O=C(COc1ccc(S(=O)(=O)N2CCOCC2)cc1)NC1CC1,-3,52*,0
Cc1ccc(C(=O)Nc2scc(-c3ccccc3)c2C(=O)O)cc1,-4,-8,0
CCNC(=O)NC(=O)CSc1ccccc1F,·,1,·
C[C@@H]1CN([C@@H](C)CO)C(=O)Cc2cc(NC(=O)Cn3cnnn3)ccc2O[C@H]1CN(C)Cc1ccncc1,-1,·,0
COCCCN1C(=O)C(CC(=O)NCc2cccc3ccccc23)CC(C(=O)N2CCOCC2)=C1C (stereo not drawn),-1,67*,0
COc1ccc([C@H]2C=C(C(=O)N3CCN(Cc4ccc5c(c4)OCO5)CC3)O[C@@H](OCc3ccc(CO)cc3)C2)cc1,0,·,0
COc1ccc(CN(C)C[C@@H]2Oc3c(NS(C)(=O)=O)cccc3C(=O)N([C@H](C)CO)C[C@H]2C)cc1,0,·,0
COc1cccc(C#Cc2cnc3c(c2)C(=O)N([C@H](C)CO)C[C@H](C)[C@@H](CN(C)C(=O)C2CCOCC2)O3)c1,0,·,0
CC=Cc1ccc2n(c1=O)C[C@@H]1[C@@H](CO)[C@H](C(=O)N3CCc4ccccc4C3)[C@H]2N1Cc1ccncc1 (mixture of isomers),-2,·,1.5*
CCC(C)NS(=O)(=O)c1ccc(NC(=O)C2CCCO2)cc1 (stereo not drawn),-1,-6,43*
S=C(Nc1ccc(Nc2ccccc2)cc1)Nc1ccccn1,0,-6,43*
COc1ccc(NC(=O)N2C[C@@H](O)COC[C@@H]3O[C@H](CC(=O)N4CCN(C)CC4)CC[C@H]32)cc1,-2,·,0
CC(C(=O)NC1CCCC1)N1CCN(S(=O)(=O)c2ccc(C(C)(C)C)cc2)CC1 (stereo not drawn),13*,8,0
CC(=O)c1cn(Cc2ccccc2)c(=O)[nH]c1=O,-5,1,43*
CC(=O)c1ccc(NC(=O)C(C)N(C)CC(=O)Nc2ccc(N3CCOCC3)cc2)cc1 (stereo not drawn),-1,-5,0
C[C@@H]1CN([C@H](C)CO)C(=O)CCCn2cc(nn2)CO[C@@H]1CN(C)S(=O)(=O)c1ccccc1F,-2,·,0
CSc1ccccc1NC(=O)Cn1ccsc1=N,-1,-2,0
COc1cc(/C=C2\SC(c3ccc(C)cc3)=NC2=O)cc(OC)c1O,0,1,0
Cc1nc(OCc2c(C)noc2C)c2ccccc2n1,-2,-2,43*
C[C@H](CO)N1C[C@H](C)[C@H](CN(C)Cc2ccc3c(c2)OCO3)OCCCC[C@H](C)Oc2ccc(NC(=O)NC3CCCCC3)cc2C1=O,-2,·,0
O=C(NCc1ccccc1)C(c1ccc(-c2ccccc2)cc1)n1c(=O)c(-c2cc3ccccc3[nH]2)nc2ccccc21 (stereo not drawn),10*,·,0
CCOc1ccc(C(=O)NCC(=O)OCC(=O)N2CCCC2)cc1,2,-6,44*
CSc1ccccc1NC(=O)COC(=O)Cc1cccs1,-2,2,43*
CN1C(=O)c2cc(NC(=O)Nc3ccccc3F)ccc2OC[C@H]2O[C@H](CC(=O)O)CC[C@H]21,1,·,0
CC(C)(C)c1ccccc1NC(=O)Cn1cnc2cc([N+](=O)[O-])ccc2c1=O,-3,5,43*
SMILES,CFTR F508del cor,Vif imaging,FGF22 binding
COc1ccccc1NC(=O)N[C@H]1C=C[C@H](CC(=O)N2CCC(Cc3ccccc3)CC2)O[C@@H]1CO,-1,·,0
COC(=O)[C@H]1[C@H](CO)[C@H]2Cn3c(cccc3=O)[C@H]2N1CC1CCOCC1,·,·,0
COCC(C)n1c(SCC(=O)N2CC(=O)Nc3ccccc32)nc2ccccc2c1=O (stereo not drawn),15*,3,0
Cc1ccccc1NC(=S)/C(=C(\[O-])c1cc(C)n(Cc2ccccc2Cl)c1C)[n+]1ccccc1,1,1,43*
C[C@@H]1CN([C@@H](C)CO)C(=O)c2cccc(NC(=O)c3ccncc3)c2O[C@H]1CN(C)Cc1ccc(C(F)(F)F)cc1,-2,·,0
CNC[C@@H]1Oc2ccc(NC(=O)NC(C)C)cc2CC(=O)N([C@H](C)CO)C[C@H]1C,0,·,0
CCOC(=O)C1(CCOc2ccccc2)CCN(Cc2ccc(-n3cccn3)cc2)CC1,-3,-1,44*
CCCC1(C)SC(NC(C)=O)=NN1C(C)=O (stereo not drawn),·,0,·
COc1ccc(-c2ccc([C@@H]3[C@@H](CO)N4C(=O)CN(C(=O)c5ccccn5)C[C@H]34)cc2)cc1,-2,·,·
CC(C)C#Cc1ccc2c(c1)O[C@@H](CN(C)S(C)(=O)=O)[C@@H](C)CN([C@@H](C)CO)S2(=O)=O,0,·,0
CCOc1ccc(NC(N)=O)cc1,5,65*,0
